Giardia killer: kills Giardia lamblia | Giardia lamblia trophozoite viability | activity change, % at 7.66 µM, hits read low | AID 540267 | 0.15% of 340,000 active; in the data active = activity change below about -80%; inconclusive = between about -30% and that limit;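 note: parasites exposed to compound for two days anaerobically before the ATP read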
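Luminescence from cellular ATP indicates surviving trophozoites (100 cells/well) following 48 hrs anaerobic compound treatment at 37 deg C; signal develops 15-30 min at room temperature.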
VP16 counter: inhibits Gal4-VP16 luciferase reporter, ROR gamma counter-screen. Drosophila S2 Gal4-VP16 UAS-luciferase, luminescence, 20 h. Potency, µM (top dose mostly 53.6 µM), most hits filed as inhibitors. 3.5% of 310,000 active;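 note: Gal4-VP16 expression switched on by copper sulfate through the metallothionein promoter; nearly all actives have a fitted effect of over 50% in size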
Integrin act MD: activators of alpha7 integrin expression for muscular dystrophy; alpha7betagal myoblasts, beta-gal FDG fluorescence, 48 h; Potency, µM (doses to about 38.3 µM), usual class: activators; 0.064% of 350,000 active; AID 624291; note: nearly all actives have a fitted effect of over 60% in size
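alpha7betagal+/- myoblasts (passage 13, 250/well) treated 48 h at 37C with compounds at 1:260 dilution of DMSO stock. Lysed, then beta-galactosidase activity read as FDG fluorescence (ex 480/em 540) after 30 min, with pre-read for autofluorescence.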
RORg inh: blocks mouse ROR gamma transcriptional activity | P51450 | Drosophila S2 Gal4-RORgamma UAS-luciferase reporter, 20 h | 5.4% of 310,000 active | Potency, µM (series often up to 53.6 µM), usual class: inhibitors; note: nearly all actives have a fitted effect of over 60% in size
Target sequence (P51450 whole entry, looked up, the tested form may be a part): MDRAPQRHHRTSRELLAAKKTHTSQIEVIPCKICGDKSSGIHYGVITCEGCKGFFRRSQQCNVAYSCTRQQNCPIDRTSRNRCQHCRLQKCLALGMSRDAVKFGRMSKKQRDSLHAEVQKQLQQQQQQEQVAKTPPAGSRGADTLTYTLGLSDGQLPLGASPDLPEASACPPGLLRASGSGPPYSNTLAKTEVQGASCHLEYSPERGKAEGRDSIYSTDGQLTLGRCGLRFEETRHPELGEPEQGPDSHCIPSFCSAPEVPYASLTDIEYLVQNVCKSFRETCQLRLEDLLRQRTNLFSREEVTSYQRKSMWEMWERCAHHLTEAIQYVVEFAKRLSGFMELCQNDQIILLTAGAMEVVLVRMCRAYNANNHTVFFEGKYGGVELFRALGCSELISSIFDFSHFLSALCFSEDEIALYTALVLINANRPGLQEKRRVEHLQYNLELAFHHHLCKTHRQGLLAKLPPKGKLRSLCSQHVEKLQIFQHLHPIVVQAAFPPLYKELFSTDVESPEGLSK
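Using a luciferase readout, inhibitors were identified by reduced reporter activity in Drosophila cells coexpressing a copper-inducible Gal4–ROR gamma fusion and UAS-driven Photinus luciferase, incubated 20 hr after 700 uM copper sulfate.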
ERG Ets-DNA blk: ERG Ets/DNA interaction inhibition; fluorescence polarization, His-ERG Ets domain / labelled DNA; Potency, µM (top dose mostly 76.9 µM), hits mostly inhibitors; 0.028% of 370,000 active; active = well fitted inhibition curve with a large enough effect in the polarisation, with a control signal flat; inconclusive = small, poorly fitted or top-dose-only effect, or effect the other way, or a change in a side signal; inactive = no such curve, though single readings can be large or run the other way; the % refers to the polarisation;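 note: polarization taken with two DNA probes labelled with fluorescein and Texas red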
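His-tagged ERG Ets domain (1 uM in the protein solution; 300mM KCl, 50mM Tris-HCl, 1mM EDTA, 1mM DTT, pH 7.5) received compound, then a probe mix of 5 nM fluorescein-DNA and 100nM Texas-615-DNA. Fluorescence polarization was read for both dyes.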
Hits are given with their value; n = inactive; u = inconclusive; x = no result given; [ ] = remark or other dose. This is one part of a sample in which hits are shown more often than they occur. Unless noted, calls come from the whole dose curve; as a rule, active = well fitted curve in the direction sought with a large enough effect; inconclusive = small, poorly fitted or top-dose-only effect, or another doubt; inactive = no such curve, though single readings can be large; an effect the other way counts as inactive or inconclusive.

SMILES	Giardia killer	VP16 counter	Integrin act MD	RORg inh	ERG Ets-DNA blk
CCc1ccccc1OC[C@@H](O)CN[C@H]1CCCc2ccccc21	n	14.1µM	x	7.08µM	n
Cc1nn(CCC(=O)NNC(=S)NCC(C)C)c(C)c1Br	n	1.41µM	n	0.708µM	n
CC(C)COc1cccc(-c2cc(C(=O)Nc3ccon3)c3ccccc3n2)c1	n	28µM	n	u	n
CC1CCCCC12NC(=O)N(CC(=O)OCc1cccc(F)c1)C2=O (centres undefined)	n	x	10µM	x	n
C/C(=N\Nc1nc2ccccc2s1)c1ccc(Br)s1	n	u	n	7.1µM	n
O=C(O)c1[nH]c2ccccc2c1C(c1ccccc1)c1c(C(=O)O)[nH]c2ccccc12	n	n	n	n	n
Nc1ccc(C(=O)N2N=C(c3ccccc3)CC2(O)C(F)(F)F)cc1 (centres undefined)	n	n	n	10µM	n
COc1ccc(NC(=S)NCCc2c[nH]c3ccc(OC)cc23)c(OC)c1	n	u	n	14µM	x
COc1ccc(/C=C(\C#N)c2nc3ccccc3n2C)c(OC)c1	x	x	x	x	n
COc1cc(CCCN2C(N)=NC[C@@H]2Cc2ccccc2)cc(OC)c1OC	n	n	n	n	n
O=C(Nc1ccc(-n2cnnn2)cc1)c1cccc(S(=O)(=O)N2CCCC2)c1	n	x	n	x	n
Cc1ccsc1/C=N/NC(=O)c1ccc([N+](=O)[O-])cc1	n	4.47µM	n	1µM	n
O=C(NNC(=O)c1cc2cc(Br)ccc2oc1=O)c1ccc(O)cc1O	n	u	n	10µM	n
Cn1c(C(C#N)C(=O)c2ccco2)nc2ccccc21 (centres undefined)	n	6.3µM	n	u	n
Cc1ccc(-c2cn3nc(C)c(C)nc3n2)cc1	n	10µM	n	7.9µM	n
CC(C)C1=NN(C(=O)c2ccccc2)C(O)(C(C)(C)C)C1 (centres undefined)	n	u	n	4.5µM	n
O=S(=O)(Nc1ncccn1)c1ccc(NC(=S)NCCc2ccc(Cl)cc2)cc1	n	n	n	n	n
O=C(CCNS(=O)(=O)c1ccccc1)N1CCN(c2ccccc2F)CC1	n	n	n	n	n
C=CCc1ccc(OCCOCCN(C)C)c(OC)c1	n	n	n	n	n
CC(=O)c1sc(N/N=C2\CC3CC2C(C)C3(C)C)nc1C (centres undefined)	n	u	n	7.08µM	n
COc1cc(NC(=O)c2cccs2)ccc1NC(=O)Cc1ccccc1	n	n	n	u	n
COc1cccc(C2=NN(C(=O)c3ccccc3)C(O)(C(F)(F)F)C2)c1 (centres undefined)	n	u	n	10µM	n
CCC(=O)N1CCc2cc(Br)cc(S(=O)(=O)CCC(=O)Nc3cccc(CC)c3)c21	x	x	x	x	n
Cc1nn(C)c(NC(=O)c2ccccc2Cl)c1Br	n	n	n	n	n
NS(=O)(=O)c1cccc(NC(=O)COC(=O)CNC(=O)c2ccc(-c3ccccc3)cc2)c1	n	x	n	x	n
SMILES	Giardia killer	VP16 counter	Integrin act MD	RORg inh	ERG Ets-DNA blk
CCNC(=O)CSc1nnc(-c2cc(-c3ccc(Cl)cc3)nc3ccccc23)o1	n	u	n	0.2µM	n
Cc1ccc(C)c(NC(=O)CSc2nccn2-c2cccc(C)c2C)c1	x	x	x	x	n
Cc1ccc(-c2n[nH]c(=S)c3ccccc23)cc1	n	n	n	n	n
CC(=O)OC1CCC2(C)C(=CC=C3C2CCC2(C)C3CCC2C(C)/C=C/C(C)C(C)C)C1(C)C (centres undefined)	x	n	x	n	x
COC(=O)CNC(=O)[C@@]1(C)C=C[C@@H](Cc2ccccc2)N1C(C)=O	x	n	x	n	x
CCc1ccc(-c2nc3c(=O)n(C)c(=O)nc-3n(CC)n2)cc1	-90.7	x	x	x	x
Cc1ccc(S(=O)(=O)CC#CCOC(=O)c2ccc([N+](=O)[O-])cc2)cc1	x	u	x	10µM	x
COc1ccc(C(=O)NC23CC4CC(CC(C4)C2)C3)cc1OC	n	n	n	n[1.91 µM]	n
Cc1ccc(NC(=O)/C(C#N)=C/c2cc(C)n(-c3ccc(F)cc3)c2C)cc1C	x	x	x	x	n
Cc1cccc(N2CCN(C(=O)CCN3C(=S)NC(C)(C)CC3C)CC2)c1C (centres undefined)	n	u	n	4.5µM	n
Cc1ccc(C(=O)Nc2ccc(N3CCN(C(=O)c4cccs4)CC3)cc2)c(Cl)c1	n	n	n	n	n
COc1cccc(/C=N/n2c(C)nc3ccccc32)c1OC	n	8.9µM	n	3.2µM	n
COc1ccc(C2c3ccc4ccccc4c3Oc3ncn(CCN(C)C)c(=N)c32)cc1 (centres undefined)	n	u	n	32µM	n
O=C1CC[C@@H](C(=O)N[C@@H](Cc2cnc[nH]2)C(=O)N[C@@H](Cc2c[nH]c3ccccc23)C(=O)N[C@@H](CO)C(=O)N[C@@H](Cc2ccc(O)cc2)C(=O)O)N1	x	n	x	n	x
Cc1cc(NCCCn2ccnc2)n2ncc(-c3ccccc3)c2n1	u	7.9µM	n	4.5µM	n
COCCn1c(=O)c(C)nc2cnc(OC)nc21	x	n	x	n	x
CC1O[C@@H](O[C@@H]2C(O)C[C@H](O[C@@H]3C(O)C[C@@H](OC4CC[C@@]5(C)C6CC(O)[C@@]7(C)C(C8=CC(=O)OC8)CC[C@@]7(O)C6CC[C@@H]5C4)OC3C)OC2C)CC(O)[C@H]1O (some centres undefined)	x	n	x	8.9µM	x
CCNC(=S)NNC(=O)c1ccncc1	n	n	n	u	n
CC(Sc1nc2ncc(Cl)cc2[nH]1)C(=O)Nc1ccc(C(N)=O)cc1 (centres undefined)	n	x	n	x	n
Cc1cccc(-c2noc(CSc3ccccc3)n2)c1	n	n	n	n	n
CC(=O)c1cnc(Nc2nc(C)c3cc(C)c(C)cc3n2)nc1C	n	n[0.365 µM]	n	3.5µM	n
O=C(NC(=S)Nc1ncc(Br)cc1Br)c1ccccc1	n	18µM	n	8.9µM	n
Cc1ccc2c(CN(C)Cc3cccc(F)c3)cc(=O)oc2c1C	n	n	n	n	n
Cc1ccc(C)c(N2CCN(C(=O)CCCN3C(=S)NC(C)(C)CC3C)CC2)c1 (centres undefined)	n	4.5µM	u	5.6µM	n
Cc1c(/C=N\NC(=O)c2ccc([N+](=O)[O-])cc2)cnn1C	n	n	n	n	n
SMILES	Giardia killer	VP16 counter	Integrin act MD	RORg inh	ERG Ets-DNA blk
O=C(CSc1nnc(CNC(=O)c2ccco2)o1)Nc1nc2ccccc2s1	n	10µM	n	2.5µM	n
O=c1oc2ccccc2c2c1C1O[C@](c3ccsc3)(Cc3ccccc31)O2	x	n[10 µM]	x	n[10 µM]	x
COc1cc(C(=O)OCC(=O)c2cc(C)n(C)c2C)cc(OC)c1OC	n	n	n	n	n
C=CCSc1n[nH]c(-c2ccc(OCCC)cc2)n1	n	u	n[7.66 µM]	10µM	n
CC(C)(C)C(=O)OCCNc1nc(-c2cccs2)nc2ccccc12	n	x	x	x	x
CCCCCCSc1nsc(NC(=O)CCC)n1	n	n	n	n	n
S=C(NCc1ccc2c(c1)OCO2)NCc1ccc2c(c1)OCO2	n	u	n	16µM	n
COc1ccc(OCCn2c(NC(=O)c3ccco3)nc3ccccc32)cc1	n	2.82µM	n	2.24µM	n
CCCOc1ccc(CNC(=O)CCCN2C(=O)CSc3c2c(C)nn3-c2ccccc2)cc1	x	x	x	x	n
C=CCn1c(-c2csc3ccccc23)n[nH]c1=S	n	6.31µM	n	3.55µM	n
Cc1nn(-c2ccccc2)c2sc(-c3n[nH]c(=S)o3)cc12	n	n[0.365 µM]	n	2.8µM	n
CC1CCCCC12NC(=O)N(CC(=O)OCC(=O)NC(=O)c1ccccc1)C2=O (centres undefined)	n	x	n	x	n
